For some of these results: Measured potencies and affinities stand elsewhere.
Legend:
Design in all cases: scale not given: direction of the effect not stated beside the values
[1] = target: Protein translocase subunit SecA (Escherichia coli (strain K12)) (UniProt P10408); assay: Assay to Identify E. coli SecA ATPase Inhibitors; assay type: functional; conditions: 30 µM
[2] = target: T1, Ubiquitin-activating enzyme e1, putative (Leishmania donovani (strain BPK282A1)) (UniProt E9BSI1); assay: Leishmania donovani Ubiquitin Activating Enzyme (LdE1); assay type: functional; conditions: 30 µM
T1 sequence (whole entry): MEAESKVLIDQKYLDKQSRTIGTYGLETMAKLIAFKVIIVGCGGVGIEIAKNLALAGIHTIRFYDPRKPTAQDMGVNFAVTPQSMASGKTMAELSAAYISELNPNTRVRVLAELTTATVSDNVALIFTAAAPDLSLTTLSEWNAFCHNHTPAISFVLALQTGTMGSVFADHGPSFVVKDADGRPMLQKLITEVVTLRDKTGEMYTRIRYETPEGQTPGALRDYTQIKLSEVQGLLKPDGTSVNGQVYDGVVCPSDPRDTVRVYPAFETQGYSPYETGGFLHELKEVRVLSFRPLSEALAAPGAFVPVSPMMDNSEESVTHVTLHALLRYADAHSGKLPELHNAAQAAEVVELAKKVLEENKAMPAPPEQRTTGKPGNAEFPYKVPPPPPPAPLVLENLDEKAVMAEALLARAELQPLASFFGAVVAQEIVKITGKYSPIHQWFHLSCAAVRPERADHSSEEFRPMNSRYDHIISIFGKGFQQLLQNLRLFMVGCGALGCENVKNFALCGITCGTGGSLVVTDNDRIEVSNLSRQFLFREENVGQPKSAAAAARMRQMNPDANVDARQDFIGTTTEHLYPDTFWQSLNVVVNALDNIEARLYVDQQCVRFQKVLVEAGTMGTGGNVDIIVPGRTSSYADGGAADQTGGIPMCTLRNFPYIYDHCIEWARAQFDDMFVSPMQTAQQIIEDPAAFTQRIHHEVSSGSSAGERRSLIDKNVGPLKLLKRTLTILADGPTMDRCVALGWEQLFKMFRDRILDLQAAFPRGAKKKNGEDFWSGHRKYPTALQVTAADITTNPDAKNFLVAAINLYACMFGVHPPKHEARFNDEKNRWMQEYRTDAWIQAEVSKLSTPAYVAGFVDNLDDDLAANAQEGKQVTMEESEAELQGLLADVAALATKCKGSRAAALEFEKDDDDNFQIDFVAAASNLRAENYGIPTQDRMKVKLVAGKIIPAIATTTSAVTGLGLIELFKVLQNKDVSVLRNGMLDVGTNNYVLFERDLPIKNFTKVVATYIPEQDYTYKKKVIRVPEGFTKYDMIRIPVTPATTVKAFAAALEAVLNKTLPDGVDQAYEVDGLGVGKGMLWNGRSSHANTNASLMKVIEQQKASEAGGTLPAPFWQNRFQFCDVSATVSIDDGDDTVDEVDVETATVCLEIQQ

[3] = target: AMP-activated protein kinase, AMPK (Homo sapiens) (UniProt P54646+O43741+P54619+Q9UGJ0+Q9Y478+Q13131+Q9UGI9); assay: AMP-dependent Kinase enzyme assay. An in vitro enzyme assay that detects ADP turnover that is directly proportional to AMPK activity. This uses naive AMPK that is activated during the assay with MK-8722; assay type: functional; conditions: 30 µM
[4] = target: Sialic acid-binding Ig-like lectin 9 (Homo sapiens) (UniProt Q9Y336); assay: Hs-Siglec9 ALPHAscreen SOP 20170721; conditions: 10 µM
Trypanosoma cruzi = assay: Trypanosoma cruzi phosphomannomutase and mannose-1-phosphate guanylyltransferase assay; assay type: functional; conditions: 10 µM
[5] = target: T2, Arginase-2, mitochondrial (Homo sapiens) (UniProt P78540); assay: in vitro enzyme assay to detect the production of urea directly proportional to the activity of Arginase II; assay type: functional; conditions: 33.3 µM; further: in the data most compounds retested in dose-response had high values
T2 sequence (whole entry): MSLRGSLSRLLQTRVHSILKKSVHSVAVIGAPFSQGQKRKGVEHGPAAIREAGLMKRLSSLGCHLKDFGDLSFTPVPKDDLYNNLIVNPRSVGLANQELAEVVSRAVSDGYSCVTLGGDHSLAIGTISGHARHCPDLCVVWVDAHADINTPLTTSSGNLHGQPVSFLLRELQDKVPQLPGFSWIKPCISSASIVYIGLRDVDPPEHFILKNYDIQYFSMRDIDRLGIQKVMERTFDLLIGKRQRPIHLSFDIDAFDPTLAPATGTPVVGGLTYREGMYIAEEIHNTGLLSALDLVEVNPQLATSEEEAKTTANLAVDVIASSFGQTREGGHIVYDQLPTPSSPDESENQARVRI

[6] = target: T3, Proteasome subunit beta (Trypanosoma cruzi) (UniProt O96673); assay: Trypanosoma cruzi proteasome chymotrypsin-like activity (TcProtChymo) assay.; further: in the data most compounds retested in dose-response had high values; assay type: functional; conditions: 9.37 µM
T3 sequence (whole entry): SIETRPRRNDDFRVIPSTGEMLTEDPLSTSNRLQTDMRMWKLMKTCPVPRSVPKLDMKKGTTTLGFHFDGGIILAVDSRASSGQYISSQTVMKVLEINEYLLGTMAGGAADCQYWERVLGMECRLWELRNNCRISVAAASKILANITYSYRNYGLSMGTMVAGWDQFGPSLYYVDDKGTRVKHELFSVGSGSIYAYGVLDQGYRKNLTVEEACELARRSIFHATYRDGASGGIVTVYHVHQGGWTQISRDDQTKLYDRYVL

Homo sapiens = species on record: Homo sapiens; assay: To identify inhibition of the IFN signalling (Jak-Stat) pathway via expression of an eGFP reporter gene under the control of an IFN-stimulated response element (ISRE) containing MxA promoter.; assay type: functional; conditions: 30 µM
[7] = target: T4, Tyrosyl-tRNA synthetase, putative (Trypanosoma cruzi (strain CL Brener)) (UniProt Q4DSP6); assay: Trypanosoma cruzi tyrosyl tRNA synthetase (TcYRS) _High Tyrosine SOP; assay type: functional; conditions: 30 µM; further: in the data most compounds retested in dose-response had high values
T4 sequence (whole entry): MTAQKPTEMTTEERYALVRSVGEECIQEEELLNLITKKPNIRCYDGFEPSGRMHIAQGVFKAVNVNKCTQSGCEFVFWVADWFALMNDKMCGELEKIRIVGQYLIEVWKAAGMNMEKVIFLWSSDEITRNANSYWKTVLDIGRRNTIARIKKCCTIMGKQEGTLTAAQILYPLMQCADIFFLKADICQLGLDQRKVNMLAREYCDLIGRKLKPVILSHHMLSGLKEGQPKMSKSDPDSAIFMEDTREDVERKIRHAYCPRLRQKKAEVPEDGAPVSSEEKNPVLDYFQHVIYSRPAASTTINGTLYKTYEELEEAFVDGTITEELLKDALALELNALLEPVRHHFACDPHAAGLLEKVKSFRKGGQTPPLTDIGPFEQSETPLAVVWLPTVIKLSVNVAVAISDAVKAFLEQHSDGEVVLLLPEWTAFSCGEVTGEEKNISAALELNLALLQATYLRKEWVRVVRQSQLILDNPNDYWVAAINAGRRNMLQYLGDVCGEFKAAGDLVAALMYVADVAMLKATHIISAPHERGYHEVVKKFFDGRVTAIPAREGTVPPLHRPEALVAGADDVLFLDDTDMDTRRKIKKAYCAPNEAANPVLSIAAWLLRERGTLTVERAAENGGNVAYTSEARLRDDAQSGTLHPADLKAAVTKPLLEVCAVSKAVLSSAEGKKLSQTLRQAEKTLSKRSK

[8] = target: T4, Tyrosyl-tRNA synthetase, putative (Trypanosoma cruzi (strain CL Brener)); assay: Trypanosoma cruzi tyrosyl tRNA synthetase (TcYRS) SOP; assay type: functional; conditions: 30 µM
[9] = target: Chromo domain-containing protein 1 (Saccharomyces cerevisiae (strain ATCC 204508 / S288c) (Baker's yeast)) (UniProt P32657); assay: ScCHD-1 Enzyme Inhibition Assay; assay type: functional; conditions: 30 µM; further: in the data most compounds retested in dose-response had high values
Chromo domain-containing protein 1 (Saccharomyces cerevisiae (strain ATCC 204508 / S288c) (Baker's yeast)), sequence (P32657 whole entry, the tested form may be a part): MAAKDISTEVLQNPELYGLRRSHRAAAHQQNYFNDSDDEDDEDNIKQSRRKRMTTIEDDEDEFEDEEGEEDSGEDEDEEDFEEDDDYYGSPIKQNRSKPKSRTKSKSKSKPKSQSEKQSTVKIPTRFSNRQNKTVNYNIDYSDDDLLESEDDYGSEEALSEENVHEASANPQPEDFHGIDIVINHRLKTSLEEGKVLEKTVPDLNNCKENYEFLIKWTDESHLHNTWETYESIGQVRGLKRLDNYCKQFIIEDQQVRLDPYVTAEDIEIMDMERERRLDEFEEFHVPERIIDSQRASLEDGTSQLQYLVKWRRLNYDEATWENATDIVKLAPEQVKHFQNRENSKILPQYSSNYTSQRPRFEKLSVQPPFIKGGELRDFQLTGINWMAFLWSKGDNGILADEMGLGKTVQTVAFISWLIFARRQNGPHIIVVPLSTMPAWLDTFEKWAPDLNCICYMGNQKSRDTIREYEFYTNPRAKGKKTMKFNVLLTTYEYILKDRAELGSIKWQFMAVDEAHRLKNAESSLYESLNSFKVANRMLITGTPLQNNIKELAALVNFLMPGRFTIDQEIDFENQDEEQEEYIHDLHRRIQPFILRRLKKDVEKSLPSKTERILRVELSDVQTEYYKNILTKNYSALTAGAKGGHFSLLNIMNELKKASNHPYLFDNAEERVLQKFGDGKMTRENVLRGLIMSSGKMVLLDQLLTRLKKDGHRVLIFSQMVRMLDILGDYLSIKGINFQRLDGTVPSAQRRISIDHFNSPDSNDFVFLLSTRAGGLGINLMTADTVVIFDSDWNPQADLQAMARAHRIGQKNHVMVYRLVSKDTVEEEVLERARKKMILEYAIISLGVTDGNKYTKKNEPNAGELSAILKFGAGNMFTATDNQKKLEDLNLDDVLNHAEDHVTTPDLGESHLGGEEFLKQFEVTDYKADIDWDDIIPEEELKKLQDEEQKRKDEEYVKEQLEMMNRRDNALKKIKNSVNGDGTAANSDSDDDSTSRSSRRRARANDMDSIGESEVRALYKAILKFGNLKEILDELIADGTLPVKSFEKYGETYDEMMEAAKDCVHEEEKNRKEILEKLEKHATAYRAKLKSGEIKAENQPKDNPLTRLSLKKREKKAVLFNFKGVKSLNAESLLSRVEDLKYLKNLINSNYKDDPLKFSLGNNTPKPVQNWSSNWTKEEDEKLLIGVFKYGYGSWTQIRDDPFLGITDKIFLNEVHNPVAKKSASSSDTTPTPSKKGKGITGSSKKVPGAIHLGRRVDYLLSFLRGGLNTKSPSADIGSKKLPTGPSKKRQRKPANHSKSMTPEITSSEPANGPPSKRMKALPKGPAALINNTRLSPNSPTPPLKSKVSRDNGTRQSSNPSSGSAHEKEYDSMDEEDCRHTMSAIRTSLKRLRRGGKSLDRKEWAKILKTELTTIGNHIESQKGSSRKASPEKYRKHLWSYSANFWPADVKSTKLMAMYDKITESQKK

Sialic acid-binding Ig-like lectin 9 (Homo sapiens), sequence (Q9Y336 whole entry): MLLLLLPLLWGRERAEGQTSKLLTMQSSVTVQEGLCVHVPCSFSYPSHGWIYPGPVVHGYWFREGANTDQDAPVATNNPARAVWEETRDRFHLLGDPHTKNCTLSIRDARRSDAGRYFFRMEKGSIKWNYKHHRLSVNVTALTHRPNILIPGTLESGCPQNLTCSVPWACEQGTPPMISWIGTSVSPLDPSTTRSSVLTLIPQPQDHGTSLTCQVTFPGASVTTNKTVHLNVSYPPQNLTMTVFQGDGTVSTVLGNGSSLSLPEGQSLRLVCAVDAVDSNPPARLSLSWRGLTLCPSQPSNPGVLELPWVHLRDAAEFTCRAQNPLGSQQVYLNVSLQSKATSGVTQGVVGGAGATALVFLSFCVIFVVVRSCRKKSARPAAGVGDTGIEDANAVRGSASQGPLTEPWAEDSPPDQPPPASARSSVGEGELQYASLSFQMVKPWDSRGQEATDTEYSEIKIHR
Protein translocase subunit SecA (Escherichia coli (strain K12)), sequence (P10408 whole entry): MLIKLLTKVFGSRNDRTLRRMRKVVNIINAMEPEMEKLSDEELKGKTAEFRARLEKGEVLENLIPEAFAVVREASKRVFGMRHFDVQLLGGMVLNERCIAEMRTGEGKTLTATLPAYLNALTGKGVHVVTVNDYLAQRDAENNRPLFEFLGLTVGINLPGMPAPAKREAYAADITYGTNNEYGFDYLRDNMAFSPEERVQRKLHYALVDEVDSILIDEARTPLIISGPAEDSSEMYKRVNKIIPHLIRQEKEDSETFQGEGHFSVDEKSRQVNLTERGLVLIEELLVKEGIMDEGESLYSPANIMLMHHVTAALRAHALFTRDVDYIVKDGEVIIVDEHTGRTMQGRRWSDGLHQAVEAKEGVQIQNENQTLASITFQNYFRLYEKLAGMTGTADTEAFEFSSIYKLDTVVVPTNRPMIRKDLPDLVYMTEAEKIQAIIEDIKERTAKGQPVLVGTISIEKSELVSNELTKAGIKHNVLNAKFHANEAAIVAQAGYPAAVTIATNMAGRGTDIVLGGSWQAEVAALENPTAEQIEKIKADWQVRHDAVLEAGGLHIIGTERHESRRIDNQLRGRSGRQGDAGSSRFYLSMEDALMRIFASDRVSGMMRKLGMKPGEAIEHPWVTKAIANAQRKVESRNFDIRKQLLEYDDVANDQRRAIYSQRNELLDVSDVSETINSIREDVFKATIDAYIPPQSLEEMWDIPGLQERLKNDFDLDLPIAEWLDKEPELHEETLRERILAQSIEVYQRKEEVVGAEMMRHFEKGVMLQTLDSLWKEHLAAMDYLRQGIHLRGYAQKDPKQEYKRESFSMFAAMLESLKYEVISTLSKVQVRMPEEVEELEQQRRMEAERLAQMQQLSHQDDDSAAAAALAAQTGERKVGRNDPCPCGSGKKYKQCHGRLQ

Row | SMILES | Percent Effect [1] | Percent Effect [2] | Percent Effect [3] | Percent Effect [4] | Percent Effect (Trypanosoma cruzi) | Percent Effect [5] | Percent Effect [6] | Percent Effect (Homo sapiens) | Percent Effect [7] | Percent Effect [8] | Percent Effect [9]
1 | CC(=O)NCCC1CCCCN1S(=O)(=O)c1cccc(C#N)c1 (stereo unspecified) | -7.77% | 8.22% | 1.2% | 3.78% | 1.98% | -2% | 13.6% | 4.41% | 2.08% | 8.64% | 0.784%
2 | O=C(Cn1ccnc1)N1C[C@@H]2CC[C@H](Oc3ccccc3Cl)[C@@H]2C1 | -7.33% | -4.05% | 13.2% | 1.9% | 0.198% | -3.94% | -1.09% | 31.6% | 0% | -1.3% | 1.94%
3 | CCN(CC)C(CNS(=O)(=O)c1ccc(C(=O)NC)cc1)c1ccco1 (stereo unspecified) | -3.83% | 5.41% | 3.15% | -5.57% | -5.47% | -1.67% | 18.5% | 13.1% | 9.9% | 6.1% | 7.75%
4 | CN(C)c1ccc(CCCNC(=O)Nc2ccc(C#N)cc2)cc1 | 1.86% | 8.11% | 2.26% | 11.1% | 3.86% | 11.4% | 15.7% | 72% | 5.82% | 14.6% | -5.31%
5 | CN(C)S(=O)(=O)N1CCC(Oc2ccccn2)CC1 | -2.83% | 2.6% | 2.73% | -0.581% | -6.41% | -7.1% | 14.1% | -7.21% | 6.35% | -1.28% | -7.73%
6 | CC(=O)c1c(F)cccc1N1CCC(Cc2cccnc2)CC1 | -2.45% | 8.22% | -4.3% | 3.69% | 6.15% | 2.4% | -1.46% | 57.7% | 7.29% | 13.6% | -9.38%
7 | COc1cc(C)nc(N2CCN(Cc3nccn3C)CC2)n1 | -2.16% | 9.72% | 3.08% | -2.82% | -0.875% | 1.32% | 10.3% | 0.819% | 2.1% | 2.56% | -3.1%
8 | CC[C@H](C)[C@H](NC(=O)c1ccccc1-n1cnnn1)C(=O)OC | -2.24% | -4% | 6.42% | -4.83% | -14.2% | -9.33% | 1.85% | -2.35% | -1.06% | -12.8% | 1.23%
9 | CCN(CC)Cc1cn2c(n1)CN(C(=O)c1cc(C)on1)CC2 | -2.81% | 16.2% | 5.86% | -5.08% | -4.01% | 9.24% | 23.2% | -1.45% | 2.16% | 10.3% | -0.746%
10 | CC(=O)Nc1nc(C2CCN(C(=O)c3cccnc3)CC2)cs1 | -6.73% | 21.3% | 0.538% | 3.28% | 2.36% | -2.56% | 12.1% | 5.76% | 5.32% | 19.2% | -2.51%
11 | CN(C(=O)NCCCN1CCCC1)C1CCN(c2ccccc2)C1=O (stereo unspecified) | 5.28% | 15.8% | 2.15% | -4.7% | -7.71% | 0.766% | 20.9% | 24.5% | 4.41% | 12.2% | -10.3%

From ChEMBL document CHEMBL3988442, “University of Dundee, Small-Polar-MMV Screening Library” (2021)
